Measured values from PubChem BioAssay AID1851 (National Center for Advancing Translational Sciences (NCATS), 2009).
Out of some 16,000 compounds screened, about 5,100 (32%) were called active. Another 25% or so got no clear call; they are omitted. Calls come from the whole dose curve; as a rule, active = well fitted curve in the direction sought with a large enough effect; inconclusive = small, poorly fitted or top-dose-only effect, or effect the other way; inactive = no such curve, though single readings can be large or run the other way. The list shows a part of the results.

Target: Cytochrome P450 3A4 (Homo sapiens) (UniProt P08684)
Sequence (P08684 whole entry, looked up): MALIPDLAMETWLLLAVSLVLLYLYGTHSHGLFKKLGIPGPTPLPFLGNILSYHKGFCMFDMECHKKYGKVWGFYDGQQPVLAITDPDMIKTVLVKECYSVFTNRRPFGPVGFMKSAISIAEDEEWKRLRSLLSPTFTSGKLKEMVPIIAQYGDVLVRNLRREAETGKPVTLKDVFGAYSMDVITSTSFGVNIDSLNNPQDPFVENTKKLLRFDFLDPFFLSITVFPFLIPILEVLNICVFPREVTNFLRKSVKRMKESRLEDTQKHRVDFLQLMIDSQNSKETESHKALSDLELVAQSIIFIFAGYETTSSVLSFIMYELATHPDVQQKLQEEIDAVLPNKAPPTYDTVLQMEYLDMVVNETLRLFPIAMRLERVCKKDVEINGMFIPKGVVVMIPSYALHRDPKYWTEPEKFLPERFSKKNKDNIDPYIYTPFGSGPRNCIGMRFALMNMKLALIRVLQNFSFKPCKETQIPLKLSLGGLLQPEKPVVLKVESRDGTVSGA
Assay: Cytochrome panel assay with activity outcomes
Settings: recombinant CYP, pro-luciferin dealkylation, luminescence, p450-cyp3a4; series mostly up to 57.1 µM
% is set by controls: 0 for no effect and ±100 for the full control effect.

Row | SMILES | activity, negative = inhibition | AC50
1 | Cn1c(=S)c2[nH]c(SCCCc3ccccc3)nc2n(C)c1=O | -26.2% [at 11.4 µM] (inactive) | 
2 | CCn1ncc(/C=C/C(=O)NCc2cn(C)nc2C)c1C |  | inactive
3 | CCN(CC(=O)Nc1ccc([N+](=O)[O-])cc1OC)c1ccccc1 |  | 12.6 µM (active)
4 | CCOc1c2ccc(C(=O)NCc3ccc4c(c3)OCO4)cc2nn1CC | 14.3% [at 2.29 µM] (inactive) | 
5 | CCCC(C(=O)Nc1nccs1)c1ccccc1 (stereo not given) |  | 12.6 µM (active)
6 | C=CCC(C(=O)OC)(C(=O)OC)c1ccc([N+](=O)[O-])cn1 |  | inactive
7 | CCCNS(=O)(=O)c1ccc(OCC(=O)OC)cc1 |  | inactive
8 | O=C(O)c1nc(-c2ccccc2)[nH]c1C(=O)O | -3.83% [at 11.4 µM] (inactive) | 
9 | Cc1ccc(NC(=O)/C(=C\c2cccc([N+](=O)[O-])c2)NC(=O)c2cccs2)cc1 |  | 0.398 µM (active)
10 | CCn1c(SCc2ccc(Cl)cc2Cl)nc2nc3c(cc2c1=O)CCCC3 |  | 8.91 µM (active)
11 | Cc1nc(N=Nc2cc(S(=O)(=O)O)ccc2S(=O)(=O)O)c(COP(=O)(O)O)c(C=O)c1O |  | inactive
12 | CCCC[C@@H]1C[C@H]1C(NC(=O)c1ccc(C(F)(F)F)cc1)c1ccc(C(=O)OC)cc1 (stereo not given in full) |  | 5.01 µM (active)
13 | O=C(c1ccc2c(c1)N(Cc1ccccc1)C(=O)CS2)N1CCOCC1 |  | inactive
14 | Cc1ccc(NC(=S)NC(=O)c2c(-c3ccccc3Cl)noc2C)cc1 |  | 14.1 µM (active)
15 | O=C(O)[C@H](CCc1ccccc1)N1C(=O)c2ccccc2C1=O | 9.26% [at 11.4 µM] (inactive) | 
16 | COc1ccc(N2C(N)=NC(N)=NC2(C)C)cc1 |  | inactive
17 | O=C(O)C1=CCCNC1 |  | inactive
18 | O=S(=O)(CC(O)COc1ccccc1Cl)c1ccccc1 (stereo not given) | -5.32% [at 11.4 µM] (inactive) | 
19 | COc1ccc(C(=O)NNC(=O)CSc2nnc(COc3ccc4ccccc4c3)n2C)cc1 |  | 0.501 µM (active)
20 | CN1CCN(c2ncc3ncc(=O)n(C[C@H]4CCCO4)c3n2)CC1 |  | inactive
21 | CC(C)Oc1ccc(C(=O)Nc2ccc(NC(=O)c3ccco3)c(Cl)c2)cc1 |  | inactive
22 | CN1CCN(c2nc3cc(C(F)(F)F)ccc3n3cccc23)CC1 |  | inactive
23 | CCOC(=O)n1ccn(C)c1=S | -4.03% [at 25.6 µM] (inactive) | 
24 | C=CC[C@@H]1C=C[C@H](O/N=C(\C)CCN2CCc3nc(-c4ccccc4)c(-c4ccccc4)cc3C2)[C@H](CO)O1 |  | 3.98 µM (active)
25 | COc1cccc(-c2cncnc2NCCc2cnc[nH]2)c1 |  | 0.631 µM (active)
26 | CN(CCOc1ccc(C[C@H](Nc2ccccc2C(=O)c2ccccc2)C(=O)O)cc1)c1ccccn1 |  | 10 µM (active)
27 | O=C(Nc1nnc(-c2ccc(Cl)cc2)o1)Nc1ccccc1Cl | -3.31% [at 2.29 µM] (inactive) | 
28 | Oc1c(Cl)cc(CN(Cc2cc(Cl)c(O)c(Cl)c2)C2CCCCC2)cc1Cl | -4.66% [at 11.4 µM] (inactive) | 
